From PubChem BioAssay (Tox21)
Results filed as inconclusive are left out. Where a call stands in place of a potency, no number is given. Values without a mark were called inactive. Calls of active or inactive are those of the source. Calls follow the shape of the dose curve; as a rule, active = well fitted cell-killing curve with a large enough effect in the repeat runs; inconclusive = weak or mixed curves, or effect the other way; inactive = no such curve, though single readings can be large or run the other way.

Test: qHTS assay to identify small molecule antagonists of the peroxisome proliferator-activated receptor gamma (PPARg) signaling pathway - cell viability counter screen (AID 743194); also: nearly all actives have a fitted effect of over 55% in size
Conditions: PPARg-bla HEK293H viability, CellTiter-Glo luminescence, 17 h; Potency: co-treated with 50 nM rosiglitazone unless noted; series mostly up to 62.6 µM; activity change, negative = cytotoxicity: at the top concentration
From the text: U.S. Tox21 Program National Center for Advancing Translational Sciences [NCATS] NIH Chemical Genomics Center [NCGC] U.S. Environmental Protection Agency [EPA] National Institutes of Environmental Health Sciences [NIEHS] National Toxicology Program [NTP] U.S. Food and Drug Administration [FDA] Tox21 Assay Overview: The peroxisome proliferator-activated receptors (PPARs) are lipid-activated transcription factors of the nuclear receptor superfamily with three distinct subtypes namely PPAR alpha, PPAR delta (also called PPAR beta) and PPAR gamma (PPARg). All these subtypes heterodimerize with Retinoid X receptor (RXR) and these heterodimers regulate transcription of various genes. PPAR-gamma receptor (glitazone receptor) is involved in the regulation of glucose and lipid metabolism. To identify the compounds that activate PPAR-gamma signaling, GeneBLAzer PPAR gamma UAS-bla HEK293H cell line (Invitrogen, Carlsbad, CA, USA) containing a beta-lactamase reporter gene under the control of an Upstream Activator Sequence (UAS) was used to screen the Tox21 compound library. The cytotoxicity of the Tox21 compound library against the PPARg-bla cell line was tested in parallel by measuring the cell viability using CellTiter-Glo assay in the same wells.
Tox21 Assay Protocol Summary: PPARg-bla cells were dispensed at 3000 cells/5uL/well in 1536-well black wall/clear bottom plates using a Multidrop Combi (Thermo Fisher Scientific, Waltham, MA) dispenser. After the assay plates were incubated at 37 C and 5% CO2 for 5 h, 23 nL of compounds dissolved in DMSO, positive controls or DMSO only was transferred to the assay plate by a Pintool station (Kalypsys, San Diego, CA), followed by addition of 1ul Rosiglitazone (50 nM, final concentration in the wells). The assay plates were incubated at 37 C for 17 h, and then 1 uL of LiveBLAzerTM B/G FRET substrate was added using a Bioraptr Flying Reagent Dispenser (FRD) workstation (Beckman Coulter, Indianapolis, IN, USA). The assay plates were incubated at room temperature for 1 h and fluorescence intensity was measured by an Envision plate reader (PerkinElmer, Shelton, CT). For cell viability readout that measures cytotoxicity, 4 ul/well of CellTiter-Glo reagent was added into the assay plates using a Flying Reagent Dispenser. After 30 min incubation at room temperature, the luminescence intensity in the plates was measured using a ViewLux plate reader (PerkinElmer).

SMILES | Potency | activity change, negative = cytotoxicity
O=C1O[C@H]([C@H](O)CO)C(O)=C1O | inactive | 
NC(N)=S | inactive | 
COCN(COC)c1nc(N(COC)COC)nc(N(COC)COC)n1 | inactive | 
CC1(C)[C@@H](O[C@H]2O[C@H](C(=O)O)[C@@H](O)[C@H](O)[C@H]2O[C@@H]2O[C@H](C(=O)O)[C@@H](O)[C@H](O)[C@H]2O)CC[C@]2(C)[C@H]3C(=O)C=C4[C@@H]5C[C@@](C)(C(=O)O)CC[C@]5(C)CC[C@@]4(C)[C@]3(C)CC[C@@H]12 | inactive | 
CC[N+](CC)(CC(=O)Nc1c(C)cccc1C)Cc1ccccc1 | inactive | 
COC(=O)CCCCC(=O)OC | inactive | 
CC(=O)OCCC(C)C | inactive | 
CC(=O)Nc1ccc(CC(=O)O)cc1 | inactive | 
O=c1c(O)c(-c2ccc(O)c(O)c2)oc2cc(O)cc(O)c12 | inactive | 
CCCN(CCC)C(=O)SCC |  | -27.1% [at 81.1 µM, co-treated with 50 nM rosiglitazone]
Cc1ccc(Cl)cc1 | inactive | 
CCOC(=O)c1ccc(O)cc1 | inactive | 
Brc1ccc(Oc2ccc(Br)cc2)cc1 | inactive | 
O=C(O)Cc1c[nH]c2ccccc12 | inactive | 
NC1CCCCC1N (stereo not given) | inactive | 
C=C(CC(=O)O)C(=O)O | inactive | 
O=C(c1ccccc1)c1ccc(O)c(O)c1O |  | -5.75% [at 81.1 µM, co-treated with 50 nM rosiglitazone]
COc1c(Cl)ccc(Cl)c1C(=O)O | inactive | 
CC/C(C)=N/O | inactive | 
C[Si](C)(C)N[Si](C)(C)C | inactive | 

SMILES | Potency | activity change, negative = cytotoxicity
C[n+]1ccn(CCO)c1 | inactive | 
C=C1C[C@]23C[C@@]1(O)CC[C@H]2[C@@]12C=C[C@H](O)[C@@](C)(C(=O)O1)[C@H]2[C@@H]3C(=O)O |  | -0.107%
COc1ccc(N)c(OC)c1 |  | 5.42%
CCCCCC(C)=O | inactive | 
O=C1C(N(CO)C(=O)NCO)N(CO)C(=O)N1CO (stereo not given) | inactive | 
O=[N+]([O-])c1ccccc1C(F)(F)F | inactive | 
CCc1cccc(O)c1 | inactive | 
CN=C(NC#N)NCCSCc1nc[nH]c1C | inactive | 
Nc1nc(N)c2nc(-c3ccccc3)c(N)nc2n1 | inactive | 
CC(=O)OCc1ccc2c(c1)OCO2 | inactive | 
Cc1ccc(C(C)C)cc1 | inactive | 
CCOC(=O)CC(=O)OCC |  | -4.21% [at 81.1 µM, co-treated with 50 nM rosiglitazone]
CCN(CC)CCNC(=O)c1ccc(N)cc1 |  | 11.5% [at 81.1 µM, co-treated with 50 nM rosiglitazone]
CC(C)(C)NC[C@H](O)COc1nsnc1N1CCOCC1 | inactive | 
CCCCCCCCO |  | -4.76% [at 81.1 µM, co-treated with 50 nM rosiglitazone]
CC(=O)c1nccs1 | inactive | 
COc1ccc([C@@H]2CC(=O)c3c(O)cc(O[C@@H]4O[C@H](CO[C@@H]5O[C@@H](C)[C@H](O)[C@@H](O)[C@H]5O)[C@@H](O)[C@H](O)[C@H]4O)cc3O2)cc1OC | inactive | 
O=c1n(CCCN2CCN(c3cccc(Cl)c3)CC2)nc2ccccn12 | inactive | 
CCc1cccc(CC)c1N | inactive | 
Clc1cccc(Cl)c1NC1=NCCN1 | inactive | 
